Screening data: PubChem BioAssay, National Center for Advancing Translational Sciences (NCATS)
PLK1 PBD block: blocks phosphopeptide binding to human PLK1 polo-box domain; Potency, µM, inactives show max response, negative = inhibition, most hits filed as inhibitors; AID 720504; Plk1 PBD binding of FITC phosphopeptide, fluorescence polarization; P53350; hit rate 2.8% among 360,000; note: potency is the fitted concentration of half-maximal effect; series mostly up to about 57 µM; nearly all actives have a fitted effect of over 65% in size
Target sequence (P53350 whole entry, looked up, the tested form may be a part): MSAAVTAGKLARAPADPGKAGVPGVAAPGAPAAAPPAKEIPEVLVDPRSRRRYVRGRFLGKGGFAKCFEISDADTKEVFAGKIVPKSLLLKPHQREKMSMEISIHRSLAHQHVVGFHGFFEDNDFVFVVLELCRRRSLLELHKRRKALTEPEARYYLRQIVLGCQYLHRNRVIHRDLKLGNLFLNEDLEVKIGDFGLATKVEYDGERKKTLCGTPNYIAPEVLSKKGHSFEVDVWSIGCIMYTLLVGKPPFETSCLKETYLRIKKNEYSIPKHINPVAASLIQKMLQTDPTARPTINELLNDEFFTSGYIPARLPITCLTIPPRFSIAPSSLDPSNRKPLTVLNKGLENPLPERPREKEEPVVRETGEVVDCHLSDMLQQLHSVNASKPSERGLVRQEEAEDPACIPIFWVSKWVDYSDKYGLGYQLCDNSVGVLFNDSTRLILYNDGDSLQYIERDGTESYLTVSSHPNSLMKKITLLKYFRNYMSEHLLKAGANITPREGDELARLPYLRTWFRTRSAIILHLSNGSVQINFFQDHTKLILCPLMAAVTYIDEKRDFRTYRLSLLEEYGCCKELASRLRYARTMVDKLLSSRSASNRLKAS
CCT modulator: modulators of cytosolic chaperonin (CCT/TRiC) activity. hit rate 0.3% among 360,000. activity change, % (test concentration not listed), hits read low. purified chaperonin ATPase assay, HTRF ADP detection, 30 min; in the data active = activity change below about -30%
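TRiC at 40 or 20 nM final (batch-dependent) in 30 mM Tris pH 7.4, 100 mM KCl, 5 mM MgCl2, 1 mM DTT, with compound at single 76 uM and 10 uM ATP, 30 min at 37 deg C. ADP detected by HTRF Transcreener, 665/615 ratio.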
VDR inhibitor: blocks the human vitamin D receptor; P11473; VDR-SRC2-3 peptide fluorescence polarization, 2 h; Potency, µM, for the others: max response, negative = inhibition, hits mostly inhibitors; hit rate 0.93% among 400,000; note: potency is the fitted concentration of half-maximal effect
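After 23 nl compound addition and a short centrifugation, plates sat for 2 hours at ambient temperature; polarization of fluorescence then indicated loss of VDR binding to peptide SRC2-3.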
Sfp PPTase inh: blocks B. subtilis Sfp PPTase activity. Potency, µM, for the others: largest response in the series, negative = inhibition, actives largely listed as inhibitors. Biochemical Sfp PPTase activity, qHTS. AID 1490. hit rate 3.5% among 310,000;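 note: the enzyme is Sfp with the accession as filed and its product quenches rhodamine fluorescence; potency is the fitted concentration of half-maximal effect; 0% = enzyme reaction without inhibitor and -100% = no enzyme wells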
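Reaction rates are the 30-min fluorescence difference (ex 525, em 598 nm) in wells containing 15 nM Sfp, 5 uM rhodamine-CoA and 12.5 uM BHQ-2-YbbR at pH 7.6 with 10 mM MgCl2.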
Mm-Cpn inhibitor: M. maripaludis TRiC chaperonin inhibition; purified Mm-Cpn ATPase, ADP Transcreener TR-FRET; Potency, µM (highest dose often 76.9 µM), for the others: top-dose activity, negative = inhibition, most hits filed as inhibitors; hit rate 0.031% among 330,000; note: potency is the fitted concentration of half-maximal effect; nearly all actives have a fitted effect of over 80% in size
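ATPase turnover read by TR-FRET ADP competition (Eu cryptate antibody/ADP-d2, 665/590 nm): 10uM ATP final, 25nM Mm-CPN final, 30 min 37degC after 10-min compound preincubation, pH 7.4 Tris/KCl/MgCl2/DTT buffer.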
G9a inh: blocks human histone lysine methyltransferase G9a. Q96KQ7. G9a H3K9 monomethylation, AlphaScreen, 2 h. Potency, µM (series often up to 102 µM), without a hit: at the top dose activity, negative = inhibition, most hits filed as inhibitors. hit rate 8.8% among 350,000; note: potency is the fitted concentration of half-maximal effect; nearly all actives have a fitted effect of over 75% in size
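Chemiluminescent proximity detection of H3K9 monomethylation, read after 10 min bead incubation in the dark. Reaction: 20 nM G9a, 500 nM biotin-H3K9 peptide, 20 uM SAM cofactor, 2 h, room temperature, following 15 min enzyme-compound preincubation.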
The depositor's hits bear a star; u = inconclusive; x = no result shown; ! = not active in a repeat; [ ] = another dose, or the depositor's remark. Only some compounds are listed: those with a hit (about 10% of all), similar ones and a draw of the others. Unless noted, calls come from the whole dose curve; as a rule, active = well fitted curve in the direction sought with a large enough effect; inconclusive = small, poorly fitted or top-dose-only effect, or another doubt; inactive = no such curve, though single readings can be large; an effect the other way counts as inactive or inconclusive. Unless noted, % is set by controls: 0 for no effect and ±100 for the full control effect.

SMILES | PLK1 PBD block | CCT modulator | VDR inhibitor | Sfp PPTase inh | Mm-Cpn inhibitor | G9a inh
FC(F)(F)c1cccc(CN2CCN(c3ncccn3)CC2)c1 | 2% | 1 | 13% | x | x | x
Cc1ccc(CNC(=O)COc2ccc(C)nc2[N+](=O)[O-])cc1 | -2% | -2 | -17% | -13% | 2% | -7%[59 µM]
CCn1c(=O)n(CC)c2cc(N3CCCC3)c(NC(=O)c3cccc(C)c3)cc21 | -12% | -5 | 86% | -9% | -1% | 28µM*
CN(c1ccccc1)c1ccc(/C=C(\C#N)c2nnc3n2CCCCC3)cc1[N+](=O)[O-] | -18% | -2 | u | -9% | 2% | 40µM*
Cc1c(-c2nc(-c3ccc4c(c3)[nH]c(=O)n4C)no2)cccc1[N+](=O)[O-] | x | x | 1% | x | x | 17%[59 µM]
S=C(Nc1ccc(Br)cc1Cl)Nn1cnnc1 | 9.5µM* | -4 | u | 22µM* | 1% | u
CCN(C(=O)CCS(=O)(=O)c1ccc2c(c1)CCN2C(C)=O)c1cccc(C(F)(F)F)c1 | x | x | -13% | x | x | -8%[59 µM]
Cc1[nH][nH]c(=O)c1C(c1cc(Br)ccc1O)c1c(C)[nH][nH]c1=O | 24µM* | -1 | u | 14% | -2% | u
Cc1ccc(C)c(NC(=O)c2cnn(-c3cccc(F)c3)c2C2CCN(C(=O)OC(C)(C)C)CC2)c1 | x | x | 5% | x | x | 0%[59 µM]
COc1ccc2cc(C(=O)/C=C/c3cc(OC)c(O)c(OC)c3)ccc2c1 | 1% | 0 | -21% | -30% | -5% | 50µM*
CCc1nnc(SCc2nc(-c3ccccc3Cl)oc2C)c2cc3sc(C)cc3n12 | x | x | 19% | x | x | -19%[59 µM]
Oc1c(Cl)cc(Cl)cc1C=Nc1ccc(N2CCOCC2)cc1 | 13% | 0 | 45µM* | 5% | -1% | u
C=CCOC(=O)C1=C(C)NC(SCC(=O)OCC)=C(C#N)C1c1ccc(O)c(OC)c1 (stereo not drawn) | -20% | -2 | -18% | -16% | -1% | 32µM*
CN(C)CCCNc1nc(-c2ccccc2)c2c(c1C#N)CC(C)(C)OC2 | 24µM* | -1 | -12% | 3% | -22% | -11%[12.7 µM]
CC(NC(=O)/C=C/c1ccco1)c1nc2ccccc2n1Cc1cccc(Cl)c1 (stereo not drawn) | -22% | -1 | -23% | 28µM* | -1% | u
CCOc1ccccc1N1CC(C(=O)N2CCc3ccccc3C2)CC1=O (stereo not drawn) | 3.4µM* | -3 | u | 15% | 0% | 29%[12.7 µM]
O=C(Nc1cc(S(=O)(=O)Nc2ccc(Cl)cc2)ccc1N1CCCCC1)c1ccc(F)cc1Cl | 9.5µM* | 1 | -7% | u | -5% | 10µM*
O=[N+]([O-])c1ccc(N2CCN(Cc3ccc([N+](=O)[O-])o3)CC2)cc1 | 5% | -1 | -10% | -39% | 0% | u
COc1cc(C2C(C#N)=C(N)Oc3cc(C)n(Cc4ccccn4)c(=O)c32)cc2c1OCO2 (stereo not drawn) | x | x | x | -19% | -1% | 50µM*
Cc1cc(/C=C2/SC(=S)N(c3ccc([N+](=O)[O-])cc3)C2=O)c(C)n1-c1cccnc1 | -21% | -2 | -9% | -27% | -3% | 10µM*
CC(=O)c1cn(CC(=O)Nc2cccc(C)c2C)c2ccccc12 | -12% | -1 | 8% | 45µM* | 2% | 4%
COCCn1c(=O)c(-c2cccs2)nc2cnc(N3CCOCC3)nc21 | x | x | -1% | 15% | x | 6%[0.501 µM]
CS(=O)(=O)NCC(c1ccco1)N1CCN(c2ccc(F)cc2)CC1 (stereo not drawn) | -3% | 2 | 3% | 1% | -1% | 45µM*!
CC(=O)c1ccc(N2C(=O)Nc3ccccc3S2(=O)=O)cc1 | x | x | 14% | x | x | -34%[59 µM]
Cc1ccc(Cl)cc1NC(=O)COCc1cc(-c2ccco2)on1 | x | x | -2% | x | x | u
SMILES | PLK1 PBD block | CCT modulator | VDR inhibitor | Sfp PPTase inh | Mm-Cpn inhibitor | G9a inh
Cc1ccc(CN(C(=O)c2ccc([N+](=O)[O-])cc2)C2CCS(=O)(=O)C2)o1 (stereo not drawn) | 3.8µM* | -2 | u | 10% | 0% | 4%
Cc1ccc(S(=O)(=O)N2CC(O)C[C@H]2C(=O)OCC(=O)c2ccccc2)cc1 (stereo partly drawn) | -6% | 0 | -4% | 10% | 1% | 11%[59 µM]
Cc1nn(S(=O)(=O)c2ccccc2)c(C)c1S(=O)(=O)N1CCOCC1 | u | 1 | -9% | 6% | -4% | 79µM*
O=C1C(Cl)=C(N2CCN(c3ccccc3[N+](=O)[O-])CC2)C(=O)c2ccccc21 | u | 0 | 40µM* | -9% | 1% | 7.9µM*
Cc1cc(C)n2nc(SCc3cccc(S(=O)(=O)N(C)C)c3)nc2n1 | -20% | 1 | u | 4% | 1% | 45µM*
CCc1cccc(CC)c1NS(=O)(=O)c1ccc2c(c1)CCN2C(=O)C1CC1 | x | x | -23% | x | x | 1%[59 µM]
COc1cc(C(c2sc3nc(C)nn3c2O)N2CCN(c3ccccc3)CC2)cc(OC)c1OC (stereo not drawn) | 1% | -1 | -7% | 43% | -2% | 16%[59 µM]
O=C(O)Cc1sc(Nc2ccccc2)nc1-c1ccccc1 | x | x | -5% | x | x | u
CCOc1ncccc1C(=O)OCC(=O)c1ccc(F)cc1 | 17µM* | -3 | u | 14% | -3% | 33%
CCSC1=N/C(=C\c2cccnc2)C(=O)N1c1ccccc1 | -4% | -1 | -10% | 1% | 0% | 17%
CCc1ccccc1NNC(=O)c1cc(C)on1 | -2% | -3 | -13% | 2% | 0% | 3.2µM*
Nc1nc(N)c(S(=O)(=O)c2ccccc2)c(Nc2ccc(Br)cc2)n1 | x | x | 1% | x | x | -1%[59 µM]
CC(C)(C)C1CCc2c(sc(NC(=O)Cn3nnc(-c4cccc(C(F)(F)F)c4)n3)c2C#N)C1 (stereo not drawn) | x | x | -2% | x | x | -27%[59 µM]
CN1CCc2nc(NC(=O)c3cccc(S(=O)(=O)N4CCc5ccccc54)c3)sc2C1 | -1% | -35* | -17% | u | -21% | -46%[12.7 µM]
O=S(=O)(c1cccc(C(F)(F)F)c1)N1CCC(c2cc(-c3cccc4ccccc34)n[nH]2)CC1 | 19µM* | 0 | u | 12% | -5% | -11%[12.7 µM]
COCCNC(=O)c1ccc(-c2nc(CS(=O)(=O)c3ccccc3)c(C)o2)cc1 | x | x | 15% | x | x | -26%[59 µM]
C/C(=N\NC1=N[C@H]2CS(=O)(=O)C[C@H]2S1)c1ccccc1 | 6% | 2 | 4% | u | 0% | 50µM*
Oc1ccc(C=Nc2ccc(N3CCOCC3)cc2)c(O)c1 | -19% | 2 | 1% | -7% | 2% | 1.6µM*
CCCCC(CC)CNC(=O)CCCCCn1c(=O)[nH]c2ccsc2c1=O (stereo not drawn) | x | x | -25% | x | x | 8%[59 µM]
